The list is not random: actives were taken first. Their share in the collection is about 2.3%.
PLCg1 inh: inhibitors of human phospholipase C gamma1 | inhibition, % at 12.2 µM | hit rate 0.84% among 370,000 | purified PLC-gamma1, fluorogenic substrate, fluorescence | P19174 | AID 720700
LEDGF integ inh: blocks HIV-1 LEDGF/p75-dependent DNA integration; TR-FRET IN-LEDGF/p75 DNA integration, Eu/Cy5; inhibition, % at 3.7 µM; hit rate 0.64% among 370,000;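 active = inhibition above the screen-wide mean plus 3 SD, cut at about 13% in these data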;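 also: signal is the Cy5 over europium emission ratio at 671 and 618 nm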
UHRF1 MBD2 ctr: blocks human UHRF1 binding to methylated DNA | UHRF1 binding to methylated oligo, TR-FRET | inhibition, % at 4.4 µM | hit rate 0.75% among 370,000; in the data active = inhibition above about 21%;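 also: UHRF1 SRA domain binding a hemimethylated CpG hairpin DNA probe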
Target sequence (Q96T88 whole entry, looked up, the tested form may be a part): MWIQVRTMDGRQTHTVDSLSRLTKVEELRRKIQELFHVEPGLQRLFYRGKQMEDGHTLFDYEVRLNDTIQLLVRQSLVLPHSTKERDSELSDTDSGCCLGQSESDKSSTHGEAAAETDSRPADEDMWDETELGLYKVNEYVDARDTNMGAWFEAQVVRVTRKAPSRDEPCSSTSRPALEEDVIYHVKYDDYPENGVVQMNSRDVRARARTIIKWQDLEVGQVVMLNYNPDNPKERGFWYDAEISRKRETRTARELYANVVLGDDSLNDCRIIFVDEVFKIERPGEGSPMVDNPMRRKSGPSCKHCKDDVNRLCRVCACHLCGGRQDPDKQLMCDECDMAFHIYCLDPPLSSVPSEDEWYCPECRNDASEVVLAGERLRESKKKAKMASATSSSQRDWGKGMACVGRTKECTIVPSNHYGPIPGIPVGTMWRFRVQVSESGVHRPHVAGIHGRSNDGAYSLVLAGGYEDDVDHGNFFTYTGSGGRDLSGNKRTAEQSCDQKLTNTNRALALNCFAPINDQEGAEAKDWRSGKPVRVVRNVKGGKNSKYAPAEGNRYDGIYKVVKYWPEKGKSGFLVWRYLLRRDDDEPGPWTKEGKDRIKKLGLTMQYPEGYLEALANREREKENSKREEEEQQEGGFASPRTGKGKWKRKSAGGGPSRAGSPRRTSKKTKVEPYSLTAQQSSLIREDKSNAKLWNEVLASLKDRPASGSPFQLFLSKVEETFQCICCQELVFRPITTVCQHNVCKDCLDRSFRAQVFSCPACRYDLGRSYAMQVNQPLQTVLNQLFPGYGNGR
PLC-beta3 inh: PLC-beta3 (human) inhibition, primary screen; Q01970; Purified PLC-beta3, fluorogenic substrate, fluorescence; inhibition, % at 12.2 µM; hit rate 0.18% among 370,000; AID 720704; in the data active = inhibition above about 11%
MBD2 inh: MBD2-methylated oligo binding inhibition. Q9UBB5. TR-FRET, MBD2 binding to methylated oligonucleotide. hit rate 0.31% among 370,000. inhibition, % at 4.4 µM. AID 686964; in the data active = inhibition above about 13%
PLCgamma1 ctr: inhibits human PLC-gamma1 in PLC-beta3 counter-screen. shares compounds with PLCg1 inh. purified PLC-gamma1, fluorogenic substrate, fluorescence. inhibition, % at 12.3 µM. hit rate 3.1% among 3,300. AID 743258
PLCb3 confirm: confirmation of human PLC-beta3 inhibitors; shares compounds with PLCg1 inh; purified PLC-beta3, fluorogenic substrate fluorescence; inhibition, % at 12.3 µM; hit rate 1% among 3,300; AID 743261; in the data active = inhibition above about 11%
Numbers stand for hits. Rule as the data show it, unless noted: active = inhibition above about 9.5%; inactive = the rest.

COc1cc([N+](=O)[O-])cc(/C=N/NC(=O)C(C)Nc2cccc3ccccc23)c1O (centres undefined) was read as PLCg1 inh inactive, LEDGF integ inh inactive, UHRF1 MBD2 ctr inactive, PLC-beta3 inh inactive and MBD2 inh inactive.
COc1ccc(C2=NN(C(=O)CCCC(=O)O)C(c3cn(-c4ccccc4)nc3-c3ccccc3)C2)cc1 (centres undefined) was read as PLCg1 inh 14, LEDGF integ inh inactive, UHRF1 MBD2 ctr inactive, PLC-beta3 inh inactive, MBD2 inh inactive, PLCgamma1 ctr inactive and PLCb3 confirm inactive.
CCCCNC(=O)C[C@@H]1C[C@@]2(C(=O)OC)CCCCC=C2N(Cc2cccc3ccccc23)C1=O was read as PLCg1 inh 11, LEDGF integ inh inactive, UHRF1 MBD2 ctr inactive, PLC-beta3 inh inactive, MBD2 inh inactive, PLCgamma1 ctr inactive and PLCb3 confirm inactive.
Screening Cc1cccc(-c2noc(C(C)NC(=O)c3ccco3)n2)c1 (centres undefined) returned PLCg1 inh 13, LEDGF integ inh inactive, UHRF1 MBD2 ctr inactive, PLC-beta3 inh inactive, MBD2 inh inactive, PLCgamma1 ctr inactive and PLCb3 confirm inactive.
`CC(=O)c1cc(-c2cc(C(=O)O)cc([N+](=O)[O-])c2)c(=O)n2c1CCC2` gave PLCg1 inh inactive, LEDGF integ inh inactive, UHRF1 MBD2 ctr inactive, PLC-beta3 inh inactive and MBD2 inh inactive.
CC1(C(=O)NS(=O)(=O)c2cccc(Cl)c2)CCN1C(=O)Cc1ccsc1 (centres undefined) was read as PLCg1 inh 10, LEDGF integ inh inactive, UHRF1 MBD2 ctr inactive, PLC-beta3 inh inactive, MBD2 inh inactive, PLCgamma1 ctr inactive and PLCb3 confirm inactive.
Screening Cc1nn(-c2ccccc2)c(OC(=O)c2cccs2)c1S(=O)(=O)c1ccccc1 returned PLCg1 inh 14, LEDGF integ inh inactive, UHRF1 MBD2 ctr inactive, PLC-beta3 inh inactive, MBD2 inh inactive, PLCgamma1 ctr inactive and PLCb3 confirm inactive.
For CC(C)(C)c1ccc(-c2nnc3n2N=C(c2ccc(Cl)cc2)CS3)cc1 the results were PLCg1 inh inactive, LEDGF integ inh inactive, UHRF1 MBD2 ctr inactive, PLC-beta3 inh inactive and MBD2 inh inactive.
For NC(=O)NOCc1ccc(Cl)cc1Cl the results were PLCg1 inh 12.9, LEDGF integ inh inactive, UHRF1 MBD2 ctr inactive, PLC-beta3 inh inactive, MBD2 inh inactive, PLCgamma1 ctr inactive and PLCb3 confirm inactive.
For Cc1cc(NC(=O)c2ccc3c(c2)C(=O)N(C2CCCCC2)C3=O)no1 the results were PLCg1 inh inactive, LEDGF integ inh inactive, UHRF1 MBD2 ctr inactive, PLC-beta3 inh inactive and MBD2 inh inactive.
`O=Cc1c(-c2ccc(F)cc2)nc2ccccn12` gave PLCg1 inh 11, LEDGF integ inh inactive, UHRF1 MBD2 ctr inactive, PLC-beta3 inh inactive, MBD2 inh inactive, PLCgamma1 ctr inactive and PLCb3 confirm inactive.
Screening O=C1NC(=O)c2cc(Oc3ccc([N+](=O)[O-])cc3)ccc21 returned PLCg1 inh 11, LEDGF integ inh inactive, UHRF1 MBD2 ctr inactive, PLC-beta3 inh 11, MBD2 inh inactive, PLCgamma1 ctr inactive and PLCb3 confirm inactive.
For C#CCN(CC=C)C(=O)c1ccc2nc(C3CCCCC3)oc2c1 the results were PLCg1 inh 9.5, LEDGF integ inh inactive, UHRF1 MBD2 ctr inactive, PLC-beta3 inh inactive, MBD2 inh inactive, PLCgamma1 ctr inactive and PLCb3 confirm inactive.
COc1cc(NS(=O)(=O)c2ccc(NC(=S)NC(=O)COc3ccccc3OC)cc2)nc(OC)n1 was read as PLCg1 inh 14, LEDGF integ inh inactive, UHRF1 MBD2 ctr inactive, PLC-beta3 inh inactive, MBD2 inh inactive, PLCgamma1 ctr inactive and PLCb3 confirm inactive.
`COC(=O)C[C@@H]1CC[C@H]2[C@@H](COc3ccc(NC(=O)NC(C)C)cc3C(=O)N2C)O1` gave PLCg1 inh inactive, LEDGF integ inh inactive, UHRF1 MBD2 ctr inactive, PLC-beta3 inh inactive and MBD2 inh inactive.
Screening COc1ccc(N2CCN(C(=O)CNC(=O)Cc3ccccc3)CC2)cc1 returned PLCg1 inh 10, LEDGF integ inh inactive, UHRF1 MBD2 ctr inactive, PLC-beta3 inh inactive, MBD2 inh inactive, PLCgamma1 ctr inactive and PLCb3 confirm inactive.
`CCOC(=O)CNC(=O)Cc1ccc(Cl)cc1` gave PLCg1 inh 10, LEDGF integ inh inactive, UHRF1 MBD2 ctr inactive, PLC-beta3 inh inactive, MBD2 inh inactive, PLCgamma1 ctr inactive and PLCb3 confirm inactive.
Screening COC(=O)c1ccc(S(=O)(=O)N2CCC(NC(=O)COc3ccc(F)cc3)CC2)cc1 returned PLCg1 inh inactive, LEDGF integ inh inactive, UHRF1 MBD2 ctr inactive, PLC-beta3 inh inactive and MBD2 inh inactive.
`O=C(c1ccc(NC2=NC3CS(=O)(=O)CC3S2)cc1)N1CCN(Cc2ccccc2)CC1` (centres undefined) gave PLCg1 inh 9.8, LEDGF integ inh inactive, UHRF1 MBD2 ctr inactive, PLC-beta3 inh inactive, MBD2 inh inactive, PLCgamma1 ctr inactive and PLCb3 confirm inactive.
`Cc1ccc(Cn2nnc3c2-c2ccccc2S(=O)(=O)N(C(C)(C)C)C3)cc1` gave PLCg1 inh inactive, LEDGF integ inh inactive, UHRF1 MBD2 ctr inactive, PLC-beta3 inh inactive and MBD2 inh inactive.
CCOC(=O)C1(C(C)(C)CC)CC(CSc2nc3ccccc3[nH]2)OC1=O (centres undefined) was read as PLCg1 inh 12.5, LEDGF integ inh inactive, UHRF1 MBD2 ctr inactive, PLC-beta3 inh inactive, MBD2 inh inactive, PLCgamma1 ctr inactive and PLCb3 confirm inactive.
`COCCCNC(=O)c1oc(=O)c2ccccc2c1-c1ccc(C)cc1` gave PLCg1 inh inactive, LEDGF integ inh inactive, UHRF1 MBD2 ctr inactive, PLC-beta3 inh inactive and MBD2 inh inactive.
Screening Cc1cc(Oc2ccc(-c3nnc(-c4ccccc4)o3)cc2[N+](=O)[O-])ccc1Cl returned PLCg1 inh inactive, LEDGF integ inh inactive, UHRF1 MBD2 ctr inactive, PLC-beta3 inh inactive and MBD2 inh inactive.
Cc1ccc(-c2csc(N(CC3CCCO3)C(=O)c3ccco3)n2)cc1 (centres undefined) was read as PLCg1 inh 11.3, LEDGF integ inh inactive, UHRF1 MBD2 ctr inactive, PLC-beta3 inh inactive, MBD2 inh inactive, PLCgamma1 ctr inactive and PLCb3 confirm inactive.
CCc1ccccc1Nc1nc(N)nc(COC(=O)CCNS(=O)(=O)c2ccccc2)n1 was read as PLCg1 inh inactive, LEDGF integ inh inactive, UHRF1 MBD2 ctr inactive, PLC-beta3 inh inactive and MBD2 inh inactive.
`Cc1occc1C(=O)N/N=C/c1ccc(OCc2ccccc2)cc1` gave PLCg1 inh 15.1, LEDGF integ inh inactive, UHRF1 MBD2 ctr inactive, PLC-beta3 inh inactive, MBD2 inh inactive, PLCgamma1 ctr inactive and PLCb3 confirm inactive.
CCCN1CCS(=O)(=O)N(Cc2cn(Cc3ccc(OC)cc3)nn2)C(C(=O)OC)C1 (centres undefined) was read as PLCg1 inh inactive, LEDGF integ inh inactive, UHRF1 MBD2 ctr inactive, PLC-beta3 inh inactive and MBD2 inh inactive.

Source: PubChem (The Scripps Research Institute Molecular Screening Center)
